# Experimental data: PubChem BioAssay AID1345085 (National Center for Advancing Translational Sciences (NCATS), 2018)
# Inconclusive results are not listed. Values without a mark were called inactive. The source made the active and inactive calls. Calls follow the shape of the dose curve; as a rule, active = well fitted cell-killing curve with a large enough effect; inconclusive = small, poorly fitted or top-dose-only effect, or effect the other way; inactive = no such curve, though single readings can be large or run the other way.
# System: JEG-3
# Assay: Confirmatory qHTS for gynecologic anti-cancer compounds from libraries of approved drugs and bioactive compounds; also: nearly all actives have a fitted effect of over 55% in size
# Conditions: gynecologic cancer cell panel viability, ATPlite luminescence, 48 h; series mostly up to 57.6 µM
# Summary of the method: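 ATP-based luminescent viability (ATPlite) after 48 h drug treatment at 37 °C, 5% CO2, across 57.5 uM–0.977 nM in 1:3 steps. Cells seeded at 1,000 per well 16 h beforehand; IC50 values computed, HEK 293T as selectivity control.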
# % is scaled to controls: 0 for no effect and ±100 for the full control effect; potency is read from the fitted curve at half-maximal effect.
Structure (SMILES),Potency,"activity change, negative = viability loss"
Cc1ccc(C(N)=O)cc1Nc1nccc(-c2cn(C(C)C)c3cnccc23)n1,7.69 µM (active),–
CC[C@H](Nc1ncnc2nc[nH]c12)c1nc2cccc(F)c2c(=O)n1-c1ccccc1,–,-0.887% [at 10.6 µM]
CCc1c2c(nc3ccc(O)cc13)-c1cc3c(c(=O)n1C2)COC(=O)[C@]3(O)CC,0.122 µM (active),–
Cc1[nH]c2ccccc2c1CCNCc1ccc(/C=C/C(=O)NO)cc1,0.193 µM (active),–
CCc1nc(C(N)=O)c(Nc2ccc(N3CCC(N4CCN(C)CC4)CC3)c(OC)c2)nc1NC1CCOCC1,inactive,–
CC(C)Oc1ccc2c(=O)c(-c3ccccc3)coc2c1,24.3 µM (active),–
COc1ccc(OC)c(-c2nnc3ccc(-c4ccc(OC)c(O[C@@H]5CCOC5)c4)nn23)c1,4.85 µM (active),–
Cn1cnc2c(F)c(Nc3ccc(Br)cc3Cl)c(C(=O)NOCCO)cc21,inactive,–
CC[C@]1(O)C[C@H]2CN(CCc3c([nH]c4ccccc34)[C@@](C(=O)OC)(c3cc4c(cc3OC)N(C=O)[C@H]3[C@@](O)(C(=O)OC)[C@H](OC(C)=O)[C@]5(CC)C=CCN6CC[C@]43[C@@H]65)C2)C1,0.193 µM (active),–
Nc1ccc(-c2ccc3ncc4ccc(=O)n(-c5cccc(C(F)(F)F)c5)c4c3c2)cn1,2.43 µM (active),–
CC[C@H](CC#N)OC(=O)N[C@@H](C)c1cccc(NC(=O)Nc2ccc(-c3cnco3)c(OC)c2)c1,15.3 µM (active),–
Nc1ccc(C(=O)Nc2cccc(-c3nc(N4CCOCC4)c4oc5ncccc5c4n3)c2)cn1,5.44 µM (active),–
CN[C@@H](C)C(=O)N[C@H]1CN(C(=O)CC(C)C)CC[C@H]2CC[C@@H](C(=O)NC(c3ccccc3)c3ccccc3)N2C1=O,inactive,–
CC(C)c1nn(-c2c(Cl)cccc2Cl)c2nc(Cc3ccc(OCCO)cc3)[nH]c(=O)c12,0.0685 µM (active),–
C[C@@H](Oc1cc(-c2cnn(C3CCNCC3)c2)cnc1N)c1c(Cl)ccc(F)c1Cl,21.7 µM (active),–
CC(=O)NCC(=O)N1C2CCC1c1cc(Nc3ncc(C(F)(F)F)c(NC4CCC4)n3)ccc12 (stereo not drawn),19.3 µM (active),–
CNc1nc(Nc2ccc(C(=O)N3CCOCC3)cc2OC)ncc1Cl,inactive,–

Structure (SMILES),Potency,"activity change, negative = viability loss"
Cc1cnc(Nc2ccc(CN3CCOCC3)cc2)nc1Nc1cccc(S(=O)(=O)NC(C)(C)C)c1,9.68 µM (active),–
CCS(=O)(=O)N1CCN(c2ccc(Nc3ncc(C(N)=O)c(NC4CC4)n3)cc2)CC1,9.68 µM (active),–
Cc1ccccc1C(OCCN(C)C)c1ccccc1 (stereo not drawn),inactive,–
CCCCc1oc2ccc(NS(C)(=O)=O)cc2c1C(=O)c1ccc(OCCCN(CCCC)CCCC)cc1,27.3 µM (active),–
CCS(=O)(=O)c1cccc(-c2cc(C(=O)NC3CCN(C)CC3)c(C)c3[nH]c4ncc(C)cc4c23)c1,2.67 µM (active),–
Cc1cc(Nc2nc(N[C@@H](C)c3ncc(F)cn3)ncc2Cl)n[nH]1,inactive,–
COc1ccc(-c2cc3nccn3c(Nc3ncccc3C(N)=O)n2)cc1OC,12.2 µM (active),–
COc1cc(N2CCC(N3CCN(C)CC3)CC2)ccc1Nc1ncc(Cl)c(Nc2ccccc2S(=O)(=O)C(C)C)n1,19.3 µM (active),–
CCCC(=O)O[C@]1(C(=O)CCl)[C@@H](C)C[C@H]2[C@@H]3CCC4=CC(=O)C=C[C@]4(C)[C@@]3(F)C(=O)C[C@@]21C,10.9 µM (active),–
CCC1=CC2CN(C1)Cc1c([nH]c3ccccc13)[C@@](C(=O)OC)(c1cc3c(cc1OC)N(C)[C@H]1[C@@](O)(C(=O)OC)[C@H](OC(C)=O)[C@]4(CC)C=CCN5CC[C@]31[C@@H]54)C2 (stereo partly drawn),0.0943 µM (active),–
CCN(CC)CCNC(=O)c1c(C)[nH]c(/C=C2\C(=O)Nc3ccc(F)cc32)c1C,25.1 µM (active),–
Cc1nc(Nc2n[nH]c3c2CN(C(=O)NC(CN(C)C)c2ccccc2)C3(C)C)c2sccc2n1 (stereo not drawn),0.544 µM (active),–
CC1=C(CO)C(=O)O[C@@H]([C@@H](C)[C@H]2CC[C@H]3[C@@H]4C[C@H]5O[C@]56[C@@H](O)C=CC(=O)[C@]6(C)[C@H]4CC[C@]23C)C1,5.3 µM (active),–
Nc1ccccc1NC(=O)c1ccc(CNC(=O)OCc2cccnc2)cc1,3.85 µM (active),–
CC(=O)Nc1cccc(-n2c(=O)n(C3CC3)c(=O)c3c(Nc4ccc(I)cc4F)n(C)c(=O)c(C)c32)c1,inactive,–
Cc1cncc2cccc(S(=O)(=O)N3CCCN(C(=O)CN)C[C@@H]3C)c12,inactive,–
